Inconclusive results are not listed. Unmarked numbers belong to inactive results. Active and inactive are the calls of the source. The call rests on the fitted dose curve; in most records, active means well fitted cell-killing curve with a large enough effect; inconclusive means small, poorly fitted or top-dose-only effect, or effect the other way; inactive means no such curve, though single readings can be large or run the other way.
Assay: Viability qHTS for spleen associated tyrosine kinase inhibitor (SYKi) naive MV4-11 cells (AID 1963823); further: nearly all actives have a fitted effect of over 40% in size
Settings: MV4-11 AML viability, CellTiter-Glo luminescence, 72 h; series mostly up to 45 µM; viability (% of control): at the top concentration
Procedure, shortened: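 Viability of MV4-11 AML cells lacking prior SYK inhibitor exposure is scored by CellTiter-Glo luminescence following 72 hr compound incubation at 37 C, 5% CO2, seeded at 500 cells per well.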
Potency means the concentration at half of the fitted maximal effect.

Question: With `CC(=O)OC1C(CO)OC(O[C@H]2[C@H](OC(=O)[C@]34CCC(C)(C)C[C@H]3C3=CCC5[C@@]6(C)CC[C@H](O[C@@H]7O[C@H](C(=O)O)[C@@H](O)[C@H](O[C@@H]8OC[C@@H](O)[C@H](O)[C@H]8O)[C@H]7O[C@@H]7O[C@H](CO)[C@H](O)[C@H](O)[C@H]7O)[C@@](C)(C=O)C6CC[C@@]5(C)[C@]3(C)C[C@H]4O)O[C@H](C)[C@H](OC3OC(C)C(OC4OCC(O)C(O)C4O)C(O)C3O)[C@@H]2O)C(O)C1O` (stereo not given in full) as the compound, how does the viability (% of control) read?
Answer: Its viability (% of control) is 87.3% [at 9.25 µM].

Question: Which “viability (% of control)” value does the source give for `COC(=O)C1=COC(OC2OC(CO)C(O)C(O)C2O)C2C1CC(OC(=O)C(O)CC(=O)O)C2C` (stereo not given) here?
Answer: The value was 88.5% [at 17.3 µM].

Question: With `CC1(C)CC[C@]2(C(=O)O[C@@H]3O[C@H](CO)[C@@H](O)[C@H](O)[C@H]3O)CC[C@]3(C)C(=CCC4[C@@]5(C)CC[C@H](O[C@@H]6O[C@H](C(=O)O)[C@@H](O)[C@H](O)[C@H]6OC6OC(CO)C(O)C(O)C6O)C(C)(C)C5CC[C@]43C)[C@@H]2C1` (stereo not given in full) as the compound, how does the viability (% of control) read?
Answer: The viability (% of control) was 89.4% [at 9.25 µM].

Question: Which “viability (% of control)” value does the source give for `C[C@@]1(C(=O)O)CCC[C@@]2(C)C3=CC[C@H]4C[C@@]3(CC[C@H]12)CC4(O)CO` (stereo not given in full) here?
Answer: Its value is 68.6%.

Question: With `CC1OC(OC2C(OC3C(O[C@H]4CC[C@@]5(C)C(CC[C@]6(C)C5CC=C5C7CC(C)(C)CC(O)[C@]7(C)CC[C@]56C)C4(C)C)OC(C(=O)O)C(O)C3O)OCC(O)C2O)C(O)C(O)C1O` (stereo not given in full) as the compound, how does the viability (% of control) read?
Answer: The viability (% of control) was 90.6% [at 9.25 µM].

Question: Which Potency does the source give for `C=CC(=O)N1CCN(C(=O)CNc2cc(I)c(Cl)cc2O)CC1` here?
Answer: Its Potency is 7.31 µM (active).

Question: For `COc1cc(-c2cccc(O)c2)cc2c1OCO2`, which “viability (% of control)” value is on record?
Answer: Its value is 66.2%.

Question: With `COc1cc(C)c(C(=O)O[C@@H]2[C@H](O)[C@@H](CO)O[C@H]2n2ccc(=O)[nH]c2=O)c(OC)c1` as the compound, how does the “viability (% of control)” value read?
Answer: The value was 91.8% [at 17.3 µM].

Question: Which “viability (% of control)” value does the source give for `C=C[C@H]1[C@H](O[C@@H]2O[C@H](CO)[C@@H](O)[C@H](O)[C@H]2O)OC=C(C(=O)OC)[C@H]1C/C=C(/C=O)[C@@H]1C(C(=O)OC)=CO[C@@H](O[C@@H]2O[C@H](CO)[C@@H](O)[C@H](O)[C@H]2O)[C@@H]1C=C` here?
Answer: The value was 83.4% [at 17.3 µM].

Question: With `COC(=O)/C=C/c1ccc(O[C@@H]2O[C@H](CO)[C@@H](O)[C@H](O)[C@H]2O)cc1` as the compound, how does the “viability (% of control)” value read?
Answer: The value was 64.3%.

Question: With `CC(=O)[C@@H]1C[C@H](C(C)(C)O[C@@H]2O[C@H](CO)[C@@H](O)[C@H](O)[C@H]2O)CC[C@@]2(CO)OC(=O)C[C@@H]12` as the compound, how does the “viability (% of control)” value read?
Answer: The value was 87.9% [at 17.3 µM].

Question: With `CC1=C(C)C(=O)OC(C(C)(O)C2CCC3C4CC=C5CC(OC6OC(COC7OC(CO)C(O)C(O)C7O)C(O)C(O)C6O)CC(O)C5(C)C4CCC32C)C1` (stereo not given) as the compound, how does the “viability (% of control)” value read?
Answer: Its value is 65.8% [at 17.3 µM].

Question: For `CC(C)=C1CC2[C@](C)(CC[C@@H](OC(=O)C3(C)OC3C)[C@@]2(C)O)CC1=O` (stereo not given in full), which “viability (% of control)” value is on record?
Answer: Its value is 71.5%.

Question: For `Nc1ccc(-c2cccc3c(=O)cc(N4CCOCC4)oc23)cc1`, which Potency is on record?
Answer: The Potency was 9.2 µM (active).

Question: Which Potency does the source give for `CC1(C)CCC2(CC1)N[C@@H](C(=O)N[C@@H]1CC[C@@H](C(N)=O)OC1)[C@H](c1ccnc(Cl)c1F)[C@]21C(=O)Nc2cc(Cl)ccc21` here?
Answer: Its Potency is 16 µM (active).

Question: With `COc1cc(C2Oc3c(OC)cc(CCCO[C@@H]4O[C@H](CO)[C@@H](O)[C@H](O)[C@H]4O)cc3C2CO)ccc1O` (stereo not given in full) as the compound, how does the “viability (% of control)” value read?
Answer: Its value is 58.1% [at 17.3 µM].

Question: With `CCOC(=O)C1=CCCCC1S(=O)(=O)Nc1ccc(F)cc1Cl` (stereo not given) as the compound, how does the Potency read?
Answer: Its Potency is 20.9 µM (active).

Question: Which “viability (% of control)” value does the source give for `CCCCC(=O)N(Cc1ccc(-c2ccccc2-c2nn[nH]n2)cc1)C(C(=O)O)C(C)C` (stereo not given) here?
Answer: Its value is 82.3%.

Question: With `COc1c(C)c(OCC(O)C(C)(C)O)cc2c1CNC2=O` (stereo not given) as the compound, how does the “viability (% of control)” value read?
Answer: The value was 55.5%.

Question: With `Cc1cc2c(N3CCCC3)nc(N3CCCC3)nc2n1C` as the compound, how does the Potency read?
Answer: The Potency was 8.2 µM (active).

Question: For `CC(=O)N[C@H](Cc1ccc2ccccc2c1)C(=O)N[C@H](Cc1ccc(Cl)cc1)C(=O)N[C@H](Cc1cccnc1)C(=O)N[C@@H](CO)C(=O)N[C@@H](Cc1ccc(O)cc1)C(=O)N[C@H](CCCNC(N)=O)C(=O)N[C@@H](CC(C)C)C(=O)N[C@@H](CCCN=C(N)N)C(=O)N1CCC[C@H]1C(=O)N[C@H](C)C(N)=O`, which “viability (% of control)” value is on record?
Answer: The value was 106% [at 17.3 µM].

Question: With `COC(=O)[C@]12C(=O)C(C)=C(O)[C@@]1(C)C(C)=CC1[C@@]34CC[C@@H](OC(C)=O)C(C)(C)C3[C@H](C[C@]12C)OC4=O` (stereo not given in full) as the compound, how does the “viability (% of control)” value read?
Answer: Its value is 81.1% [at 17.3 µM].

Question: For `Cc1c(F)cc(C(=O)NC2CC2)cc1-c1ccc(C(=O)NCC(C)(C)C)cn1`, which Potency is on record?
Answer: The Potency was 0.164 µM (active).

Question: Which viability (% of control) does the source give for `C[C@@H]1O[C@@H](O[C@H]2[C@H](O[C@H]3[C@H](O[C@H]4CC[C@@]5(CO)C(CC[C@]6(C)C5CC=C5C7CC(C)(C)C[C@@H](O)[C@]7(C)CC[C@]56C)C4(C)C)O[C@H](C(=O)O)[C@@H](O)[C@@H]3O)OC[C@@H](O)[C@@H]2O)[C@H](O)[C@H](O)[C@H]1O` (stereo not given in full) here?
Answer: The viability (% of control) was 63.5% [at 9.25 µM].

Question: Which “viability (% of control)” value does the source give for `Cc1ccc(-c2c(-c3nn(C)c4ncnc(N5CC[C@H](N6CCCCC6)C5)c34)cnn2C)cc1` here?
Answer: Its value is 73.6%.

Question: Which “viability (% of control)” value does the source give for `O=C1NC(Cc2ccc(O)cc2)C(=O)N2CCCC12` (stereo not given) here?
Answer: The value was 59.9%.

Question: Which “viability (% of control)” value does the source give for `C/C(=C\CCC(C)(C)O)CCO[C@@H]1O[C@H](CO[C@@H]2O[C@@H](C)[C@H](O)[C@@H](O)[C@H]2O)[C@@H](O)[C@H](O)[C@H]1O` here?
Answer: Its value is 88.3% [at 17.3 µM].

Question: With `COc1c(F)cccc1C(=O)N1C[C@@H](C)CC[C@H]1CNc1ccc(Br)cn1` as the compound, how does the Potency read?
Answer: The Potency was 9.2 µM (active).

Question: With `COC(=O)C12C(=O)C(C)=C(O)C1(C)C(C)=CC1C3(CO)CCC(O)C(C)(C)C3CCC12C` (stereo not given) as the compound, how does the “viability (% of control)” value read?
Answer: The value was 75.1% [at 17.3 µM].

Question: For `CC/C=C\[C@H](O)[C@H](O)C1=C(C)C(=O)[C@]2(O1)C(=O)N[C@@](O)(C(=O)c1ccccc1)[C@@H]2O`, which “viability (% of control)” value is on record?
Answer: Its value is 73.7% [at 17.3 µM].

Question: For `C[C@@H]1O[C@@H](O[C@H]2[C@H](OC(=O)[C@]34CCC(C)(C)C[C@H]3C3=CCC5[C@@]6(C)C[C@H](O)[C@H](O[C@@H]7O[C@H](CO)[C@@H](O)[C@H](O)[C@H]7O)[C@@](C)(CO)C6[C@H](O)C[C@@]5(C)[C@]3(C)C[C@H]4O)OC[C@H](O)[C@@H]2O)[C@H](O)[C@H](O)[C@H]1O[C@@H]1OC[C@@H](O)[C@H](O[C@H]2OC[C@](O)(CO)[C@H]2O)[C@H]1O` (stereo not given in full), which viability (% of control) is on record?
Answer: The viability (% of control) was 84.5% [at 9.25 µM].

Question: Which Potency does the source give for `O=C(Nc1nc2ccc([N+](=O)[O-])cc2s1)C1CCCCC1` here?
Answer: Its Potency is 20.6 µM (active).

Question: Which Potency does the source give for `CNS(=O)(=O)c1ccccc1Nc1nc(Nc2ccc(N3CCN(C)CC3)cc2OC)ncc1Cl` here?
Answer: Its Potency is 0.0206 µM (active).

Question: With `COC(=O)C1=CO[C@@H](O[C@@H]2O[C@H](CO)[C@@H](O)[C@H](O)[C@H]2O)[C@H]2[C@@H]1C=C[C@]21C=C([C@H](C)OC(=O)/C=C/c2ccc(O[C@@H]3O[C@H](CO)[C@@H](O)[C@H](O)[C@H]3O)cc2)C(=O)O1` as the compound, how does the “viability (% of control)” value read?
Answer: Its value is 85.7% [at 17.3 µM].

Question: For `C/C(=N\N=C(N)N)c1cc(NC(=O)CCCCCCCCC(=O)Nc2cc(/C(C)=N/N=C(N)N)cc(/C(C)=N/N=C(N)N)c2)cc(/C(C)=N/N=C(N)N)c1`, which Potency is on record?
Answer: The Potency was 18.4 µM (active).

Question: Which “viability (% of control)” value does the source give for `O=C(/C=C/c1ccc(O)cc1)O[C@H]1[C@@H]2C=CO[C@@H](O[C@@H]3O[C@H](CO)[C@@H](O)[C@H](O)[C@H]3O)[C@@H]2[C@@]2(CO)O[C@@H]12` here?
Answer: The value was 66.8% [at 17.3 µM].

Question: With `CC1CCC2(C(=O)OC3OC(COC4OC(CO)C(O)C(O)C4O)C(O)C(O)C3O)CCC3(C)C(=CCC4C5(C)CCC(O)C(C)(C(=O)O)C5CCC43C)C2C1(C)O` (stereo not given) as the compound, how does the viability (% of control) read?
Answer: Its viability (% of control) is 98.4% [at 9.25 µM].

Question: Which “viability (% of control)” value does the source give for `CC1CC[C@]2(C(=O)O)CC[C@]3(C(=O)O)C(=CCC4[C@@]5(C)CC[C@H](OC6OC(C)C(O)C(OC7OC(CO)C(O)C(O)C7O)C6O)C(C)(C)C5CC[C@]43C)C2C1C` (stereo not given in full) here?
Answer: Its value is 62.9% [at 17.3 µM].

Question: Which Potency does the source give for `CCOc1ccc(-n2c([C@@H](C)N(Cc3cccnc3)C(=O)Cc3ccc(OC(F)(F)F)cc3)nc3ncccc3c2=O)cc1` here?
Answer: Its Potency is 18.4 µM (active).

Question: Which “viability (% of control)” value does the source give for `CCCOc1ccc(-c2nc(OC)c3ccccc3n2)cc1` here?
Answer: Its value is 77.2%.

From PubChem BioAssay (NCATS)
